From PubChem BioAssay (NCI)
This is part of a sample that, as a whole, favours compounds with a hit. Of some 83,000 tested, about 20% had one in any assay.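 For each line, cells grew in 96-well plates with the test compound present at a single concentration for 48 hours.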 Unmarked numbers belong to inactive results. Active and inactive are the calls of the source. How the source made its calls: active means growth percent below 10; inactive means the rest.

test system: HL-60(TB) leukemia; assay: NCI-60 one-dose screen, 48 h (100 = growth as untreated, 0 = no growth, -100 = all killed); details: 10 µM unless noted

SMILES	growth
FC1(F)CCN(Cc2c[nH]c3cc(Cl)ccc23)C[C@H]1CCc1ccccc1	62.1%
NC(=O)c1ccc(Br)o1	96.8%
O=C(Cn1nnc2ccccc21)N/N=C/c1ccccc1F	107%
COc1c(B(O)O)cc(F)cc1-c1nc2ccc3[nH]ncc3c2c2c1CCCC2	-2.38% (active)
COc1ccc(C2OCC(C)(C)CO2)cc1OC	100%
COc1cc(C(=O)Nc2cc(O)c(C/C=C(\C)CCC=C(C)C)c(O)c2)cc2c1O[C@]1(C)CC[C@@H](O)C(C)(C)[C@H]1C2	-3.87% (active)
CC(=O)Nc1c(Cl)cc2c(c1Cl)Cc1ccccc1-2	99.7%
O=c1[nH]c(-c2ccccc2)nc2sc3cc(O)ccc3c12	-33.5% (active)
COc1cc(/C=C2/C=C(c3ccc(C(C)(C)C)cc3)N(CCc3ccc(S(N)(=O)=O)cc3)C2=O)cc(OC)c1OC	20.5%
Clc1ccc2c(NCCCNc3nc(-n4ccnc4)nc4ccccc34)ccnc2c1	69.4%
O=C1/C(=C/c2ccc(Cl)c(Cl)c2)CN(C(=O)CCN2CCC(=NO)CC2)C/C1=C\c1ccc(Cl)c(Cl)c1	-16% (active)
Fc1cccc(-c2nc(-c3c[nH]c4ncccc34)cs2)c1	97.2% [100 µM]
N#CCc1ccc([N+](=O)[O-])cc1	53.1%
Cc1ccc(S(=O)(=O)Nc2cc(Sc3ccccc3)c(O)c3ccccc23)cc1	-31.2% (active)
NC(=S)Nc1cccc(O)c1	98.6%
